# Laboratory results as given in the GenesisPotency data set.
# Out of some 1,300 compounds screened, fewer than 10 were called active. Not shown: some 3% with an inconclusive outcome. Calls follow the shape of the dose curve; as a rule, active = well fitted inhibition curve with a large enough effect; inconclusive = small, poorly fitted or top-dose-only effect; inactive = flat fitted curve, though single readings scatter. These entries were drawn from the full list.
# Test system: T1, 
# T1 sequence (whole entry): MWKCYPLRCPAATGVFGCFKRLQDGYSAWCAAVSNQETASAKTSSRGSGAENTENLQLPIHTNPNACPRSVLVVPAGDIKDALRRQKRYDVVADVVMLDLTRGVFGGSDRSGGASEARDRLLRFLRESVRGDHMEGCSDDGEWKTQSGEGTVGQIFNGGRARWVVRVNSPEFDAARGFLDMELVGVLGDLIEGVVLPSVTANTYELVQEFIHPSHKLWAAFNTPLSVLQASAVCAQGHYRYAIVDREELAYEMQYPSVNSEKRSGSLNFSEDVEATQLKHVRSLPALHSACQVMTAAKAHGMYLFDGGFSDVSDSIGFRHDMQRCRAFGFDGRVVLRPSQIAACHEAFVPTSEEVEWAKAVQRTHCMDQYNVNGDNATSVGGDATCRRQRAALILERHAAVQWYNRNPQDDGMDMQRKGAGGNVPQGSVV
# Test: qHTS of Trypanosoma Brucei Inhibitors: LOPAC Validation (AID 624147)
row,SMILES,outcome
1,N.N.[Cl][Pt][Cl],active
